These results are taken from PubChem BioAssay.

Test [1] can be described thus: E. coli DRC41 culture turbidity changes, primary screen, E. coli filamentation inducer project, strain DRC41, OD650, 48 h (AID 1152).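 Also: E. coli MC1000 strain DRC41 lacking acrAB efflux pump and sulA.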 The settings on record: E. coli DRC41 (acrAB sulA), higher = more signal, called active from +8 up or from −8 down.
Test [2] in a line: small-molecule binders of probe aLefty1, primary screen, biochemical, small-molecule microarray, 635/667 nm fluorescence (AID 1153).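 Also: score merges spot fluorescence with signal-to-noise ratio from the scanned slide images.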 Conditions: higher = more signal.
Test [3] is described as follows: PSAC antagonists in infected red cells, primary screen, cell-based, P. falciparum Indochina, OD700, 1 h (AID 1154). The settings on record: P. falciparum Indochina infected RBC osmotic lysis, higher = more signal, called active from +8 up or from −8 down.
A short description of test [4]: PSAC antagonists in infected red cells, primary screen, cell-based, P. falciparum Indochina, OD700, 2 h (AID 1155).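 Also: lysis reports solute entry through the parasite surface anion channel PSAC; channel blockers reduce lysis of infected cells.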 The settings on record: P. falciparum Indochina infected erythrocytes, osmotic lysis OD700; higher = more signal, called active from +8 up or from −8 down.
The nature of test [5]: osmotic lysis modulators in infected erythrocytes, primary screen, PSAC antagonist project, cell-based, P. falciparum Indochina, OD700, 3 h (AID 1156). Conditions: higher = more signal, called active from +8 up or from −8 down.
The nature of test [6]: PSAC antagonists in infected red cells, primary screen, cell-based, P. falciparum Indochina, OD700, 18 h (AID 1157). The settings on record: P. falciparum Indochina infected erythrocytes, osmotic lysis OD700, 18 h; higher = more signal, called active from +8 up or from −8 down.
A short description of test [7]: modulators of S6 phosphorylation in cells, primary screen, cell-based, A549, cytoblot, luminescence, serum-stimulated (AID 1158).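 Also: serum-stimulated A549 lung adenocarcinoma cells; signal is phosphorylated S6 detected by cytoblot immunostaining with HRP secondary.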 The settings on record: A549 phospho-S6 cytoblot, 5 h, higher = more signal.
The target in test [8] is NADPH oxidase 2 (Homo sapiens) (UniProt P04839). The test is described as follows: NOX2-dependent H2O2 signal modulators, primary screen, NOX inhibitor project, cell-based, HEK293-NOX2, PMA-stimulated, Amplex Red fluorescence (AID 1159). Also: test concentration not given here. The settings on record: 45 min, higher = more signal, called active from +8 up or from −8 down.
Test [9] concerns the target NADPH oxidase 4 (Homo sapiens) (UniProt Q9NPH5). Kind of test: NOX4-dependent H2O2 signal modulators, primary screen, NOX inhibitor project, cell-based, HEK293-NOX4, tetracycline-induced, Amplex Red fluorescence (AID 1160). Conditions: 45 min, higher = more signal, called active from +8 up or from −8 down.
Test [10] concerns the target NADPH oxidase 5 (Homo sapiens) (UniProt Q96PH1). Kind of test: NOX5-dependent H2O2 signal modulators, primary screen, NOX inhibitor project, cell-based, HEK293-NOX5, Amplex Red fluorescence (AID 1161). Conditions: HEK293-NOX5, ionomycin, 45 min, higher = more signal.
A short description of test [11]: A549 cell viability effects, profiling panel, calcein-AM fluorescence, 48 h, basal (AID 1162). Also: test concentration not given here. Conditions: higher = more signal.
Test [12] is described as follows: adipocyte viability effects, profiling panel, cell-based, 3T3-L1 adipocytes, calcein-AM fluorescence, 48 h, basal (AID 1163). Also: test concentration not given here. Conditions: 3T3-L1 adipocytes viability, higher = more signal.
The nature of test [13]: HepG2 cell viability effects, profiling panel, calcein-AM fluorescence, 48 h, basal (AID 1164). Also: test concentration not given here. The settings on record: higher = more signal.
Test [14] can be described thus: MM1S cell viability effects, profiling panel, calcein-AM fluorescence, 48 h, basal (AID 1165).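 Also: viability of MM1S multiple myeloma cells under basal unstimulated conditions; test concentration not given here.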 Conditions: higher = more signal.
Test [15] is described as follows: basal RPMI8226 viability, no added stimulus, profiling panel, cell-based, calcein-AM fluorescence, 48 h, PK04 Diversity Set (AID 1166).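 Also: cells grown under basal conditions without added stimulus; test concentration not given here.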 Conditions: RPMI8226 myeloma viability, higher = more signal.
Test [16] is described as follows: basal HepG2 mitochondrial membrane potential changes, profiling panel, cell-based, JC-1 fluorescence, 24 h, 100 nL compound (AID 1167). Also: test concentration not given here. The settings on record: higher = more signal.
Test [17] is described as follows: basal 3T3-L1 adipocyte mitochondrial potential changes, profiling panel, cell-based, JC-1 fluorescence, 3T3-L1 adipocytes, 24 h, 100 nL compound (AID 1168). Also: test concentration not given here. Conditions: JC-1 mitochondrial fluorescence, higher = more signal, called active from +8 up or from −8 down.
Test [18] in a line: basal RPMI8226 mitochondrial membrane potential changes, profiling panel, cell-based, JC-1 fluorescence, 24 h, 100 nL compound (AID 1169). Also: test concentration not given here. Conditions: RPMI8226 myeloma, JC-1 mitochondrial potential fluorescence, higher = more signal.
Test [19] in a line: basal MM1S mitochondrial membrane potential changes, profiling panel, cell-based, JC-1 fluorescence, 24 h, 100 nL compound (AID 1170). Also: test concentration not given here. The settings on record: higher = more signal.
The nature of test [20]: A549 lung cancer cell viability effects, profiling panel, resazurin fluorescence, 24 h, PK04 Diversity Set (AID 1171). Also: test concentration not given here. The settings on record: higher = more signal, called active from +8 up or from −8 down. For orientation: Alamar Blue is a resazurin reagent that responds to reducing activity.

SMILES strings stand for the structures. Active and inactive are the calls of the source.

Chain of NADPH oxidase 5 (Homo sapiens) (Q96PH1 whole entry, looked up): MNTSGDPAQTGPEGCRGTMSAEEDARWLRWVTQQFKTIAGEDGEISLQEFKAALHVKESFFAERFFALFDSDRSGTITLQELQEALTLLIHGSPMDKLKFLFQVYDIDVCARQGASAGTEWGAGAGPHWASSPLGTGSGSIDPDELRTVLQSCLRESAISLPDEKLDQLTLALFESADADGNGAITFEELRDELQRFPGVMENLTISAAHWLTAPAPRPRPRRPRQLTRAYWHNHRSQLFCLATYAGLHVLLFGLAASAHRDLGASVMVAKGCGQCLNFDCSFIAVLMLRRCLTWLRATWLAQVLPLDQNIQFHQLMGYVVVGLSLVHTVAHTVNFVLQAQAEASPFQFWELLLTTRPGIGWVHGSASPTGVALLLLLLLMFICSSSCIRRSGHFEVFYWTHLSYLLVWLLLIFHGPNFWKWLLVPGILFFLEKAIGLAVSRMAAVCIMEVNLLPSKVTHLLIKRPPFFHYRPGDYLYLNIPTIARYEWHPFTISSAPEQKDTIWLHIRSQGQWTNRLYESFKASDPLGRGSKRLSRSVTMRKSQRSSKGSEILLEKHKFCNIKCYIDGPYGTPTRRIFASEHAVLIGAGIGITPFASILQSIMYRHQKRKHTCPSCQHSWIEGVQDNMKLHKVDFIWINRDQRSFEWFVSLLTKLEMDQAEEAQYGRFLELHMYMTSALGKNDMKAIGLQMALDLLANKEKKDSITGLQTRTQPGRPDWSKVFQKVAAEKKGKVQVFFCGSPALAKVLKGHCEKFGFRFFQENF
Chain of NADPH oxidase 4 (Homo sapiens) (Q9NPH5 whole entry, looked up): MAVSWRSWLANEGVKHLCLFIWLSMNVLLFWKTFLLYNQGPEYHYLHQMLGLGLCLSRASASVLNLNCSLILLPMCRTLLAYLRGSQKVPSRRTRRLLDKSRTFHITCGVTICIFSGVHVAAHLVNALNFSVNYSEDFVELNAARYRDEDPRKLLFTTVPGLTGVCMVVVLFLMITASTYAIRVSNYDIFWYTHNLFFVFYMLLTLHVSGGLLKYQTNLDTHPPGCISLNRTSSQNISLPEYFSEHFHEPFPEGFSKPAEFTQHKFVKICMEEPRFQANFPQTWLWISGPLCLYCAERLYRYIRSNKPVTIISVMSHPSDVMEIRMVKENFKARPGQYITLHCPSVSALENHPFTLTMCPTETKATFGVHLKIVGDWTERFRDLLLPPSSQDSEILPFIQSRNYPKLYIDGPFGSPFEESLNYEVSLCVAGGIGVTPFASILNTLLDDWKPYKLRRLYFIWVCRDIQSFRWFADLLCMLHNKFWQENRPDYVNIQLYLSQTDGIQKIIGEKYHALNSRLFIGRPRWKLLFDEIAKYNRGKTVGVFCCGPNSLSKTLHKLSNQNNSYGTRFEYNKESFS
Chain of NADPH oxidase 2 (Homo sapiens) (P04839 whole entry, looked up): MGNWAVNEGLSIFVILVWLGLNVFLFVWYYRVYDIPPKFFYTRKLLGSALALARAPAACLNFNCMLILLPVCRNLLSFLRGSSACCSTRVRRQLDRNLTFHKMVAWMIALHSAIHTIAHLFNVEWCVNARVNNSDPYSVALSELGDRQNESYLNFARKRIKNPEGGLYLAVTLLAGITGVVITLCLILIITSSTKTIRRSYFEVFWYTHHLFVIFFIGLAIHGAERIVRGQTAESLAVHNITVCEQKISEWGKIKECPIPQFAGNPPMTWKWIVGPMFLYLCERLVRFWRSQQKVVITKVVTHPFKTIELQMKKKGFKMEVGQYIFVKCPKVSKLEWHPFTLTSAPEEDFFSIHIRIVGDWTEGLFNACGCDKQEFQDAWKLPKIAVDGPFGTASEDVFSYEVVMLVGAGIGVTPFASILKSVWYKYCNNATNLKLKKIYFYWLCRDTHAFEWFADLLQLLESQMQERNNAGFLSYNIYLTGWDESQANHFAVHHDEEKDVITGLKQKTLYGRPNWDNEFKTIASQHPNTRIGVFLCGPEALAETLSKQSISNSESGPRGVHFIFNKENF

As for `CCOC(=O)C[C@H]1[C@H](OC(=O)c2cc3ccccc3oc2=O)[C@@H](NC(=O)C2CCCCC2)c2cc(OCCCO)ccc2N1C(=O)c1ccccc1`, the z-score is 1.67 (inactive) in [1]; 0.388 (inactive) in test [3]; -0.269 (inactive) in test [4]; 0.342 (inactive) in test [5]; -1.4 (inactive) in test [6]; 1.18 in [7]. Besides, the z-score is -0.341 (inactive) in [8]; 0.609 (inactive) in test [9]; 0.305 in test [10]; -0.11 in test [11]; 3.15 in [12]; 0.914 in [13]. The z-score in test [14] is 0.172; in test [15], -0.594; in test [16], 1.36; in [17], -0.186 (inactive); in test [18], -0.848; in test [19], 0.739. Further, the z-score in test [20] was -0.713 (inactive). Further, in test [2], the composite z-score is -0.147.
As for `C=CCNC(=O)[C@H]1[C@@H]2C(=O)O[C@@H](c3ccccc3)[C@@H](c3ccccc3)N2[C@@H](c2ccccc2OCCO)[C@]12C(=O)Nc1ccc(C#CC3=CCCCC3)cc12`, the z-score in [1] is 0.748 (inactive); in test [3], 3.01 (inactive); in [4] it was 2.25 (inactive); in [5], 0.407 (inactive); in [6], 1.71 (inactive); in test [7], 0.142. In addition, the z-score in test [8] was 1.38 (inactive); in test [9], 0.676 (inactive); in test [10], 1.75; in [11] it was -1.64; in [12], 1.04; in test [13], -4.21. In addition, the z-score in [14] was -3.35; in [15] it was -4.07; in test [16], -1.84; in test [17], 2.75 (inactive); in test [18], -0.853; in test [19], -1.84. Moreover, the z-score in [20] is -1.27 (inactive). In test [2], the composite z-score was 0.0919.
`CCOC1=C2C(CN(S(=O)(=O)c3ccc(C)cc3)C2c2ccc(C)cc2)C2C(=O)N(c3ccccc3)C(=O)C2C1` (stereo not given): the z-score is -0.0859 (inactive) in test [1]; 1.87 (inactive) in test [3]; 1.24 (inactive) in [4]; 0.398 (inactive) in test [5]; 0.855 (inactive) in test [6]; -0.258 in test [7]. Besides, the z-score in [8] is 1.12 (inactive); in test [9], 0.103 (inactive); in test [10], -0.229; in test [11] it was -0.592; in test [12] it was -0.843; in test [13], 0.58. For the same compound, the z-score in test [14] is 0.729; in test [15], 0.285; in [16], 0.247; in test [17] it was 1.2 (inactive); in test [18] it was 1.1; in test [19] it was -1.37. Moreover, the z-score in [20] was -0.376 (inactive). The compound also showed a composite z-score in test [2] of 0.0839.
In the case of `COC(=O)C(CC#Cc1ccc2c(c1)[C@]1(C(=O)N2)[C@H](c2ccc(O)cc2)N2[C@H](c3ccccc3)[C@H](c3ccccc3)OC(=O)[C@H]2[C@@H]1C(=O)Nc1nc2ccccc2s1)C(=O)OC`, the z-score was 1.25 (inactive) in [1]; 1.11 (inactive) in test [3]; -0.314 (inactive) in test [4]; -0.0671 (inactive) in [5]; -1.84 (inactive) in test [6]; 2.08 in test [7]. For the same compound, the z-score is 2.11 (inactive) in test [8]; 0.604 (inactive) in test [9]; 2.21 in [10]; 1.37 in test [11]; 0.72 in [12]; 1.47 in test [13]. The z-score is 0.247 in test [14]; -1.65 in test [15]; -1.44 in test [16]; -0.719 (inactive) in [17]; -0.712 in [18]; 0.422 in test [19]. In test [20], the z-score was -0.351 (inactive). Also, the composite z-score in [2] worked out at 0.506.
Regarding `CC1CC/C=C\[C@H]2OC34C=CCN(C(C)(C)C)C(=O)[C@H]3N(CCCCCCO)C(=O)[C@@H]4C2C(=O)O1` (stereo not given in full), the z-score is 0.0837 (inactive) in test [1]; 0.375 (inactive) in [3]; 0.794 (inactive) in test [4]; 0.39 (inactive) in [5]; 0.771 (inactive) in test [6]; -0.0989 in test [7]. For the same compound, the z-score in test [8] is 0.959 (inactive); in test [9], -0.0389 (inactive); in test [10], 1.77; in test [11], 0.406; in [12], 0.305; in test [13], 1.08. Moreover, the z-score was 0.742 in test [14]; 0.298 in test [15]; 0.436 in test [16]; 1.11 (inactive) in test [17]; 0.563 in test [18]; -0.166 in test [19]. Further, the z-score in [20] is -0.43 (inactive). For the same compound, the composite z-score in [2] is -0.0501.
